# From PubChem BioAssay (EPA / NIEHS)
# Records with an inconclusive call do not appear. The source made the active and inactive calls. Rule for the calls, unless noted: active = hit-call score of the fitted dose curve at least 0.9, where 1 is the maximum; inconclusive = response in the unintended direction; inactive = score below 0.9.
# Assays:
# [1] = TOX21_p53_BLA_p2_viability: Viability Assessment in the Tox21 HCT-116 p53 Agonism Beta-lactamase Assay, Phase 2 (AID 2283591);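 note: compound exposure lasted 16 h at 37 °C; actives lower the ATP signal meaning cytotoxicity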
# Method in brief: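 HCT-116 p53-bla cells (4000/well) rested 5 h at 37C, then received compounds in DMSO (217-fold dilution) for 16 h at 37C, 5% CO2. After the CCF4 read, CellTiter-Glo was added; ATP luminescence was read after 30 min at room temperature.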
# [2] = TOX21_p53_BLA_p3_viability: Viability Assessment in the Tox21 HCT-116 p53 Agonism Beta-lactamase Assay, Phase 3 (AID 2283593);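 note: cells exposed to compound for 16 h before reading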
# Method in brief: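 HCT-116 cells (4000/well) rested 5 h at 37C, then got DMSO compounds by pin tool (217-fold dilution) for 16 h at 37C, 5% CO2. After the bla read, CellTiter-Glo was added and luminescence read at 30 min, room temperature.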
# [3] = TOX21_p53_BLA_p4_viability: Viability Assessment in the Tox21 HCT-116 p53 Agonism Beta-lactamase Assay, Phase 4 (AID 2283597);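 note: hits lower the luminescence signal meaning cytotoxicity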
# Method in brief: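 Luminescent ATP readout (CellTiter-Glo, 30 min, room temperature) in the same wells as the p53 bla ratio. HCT116 cells were treated for 16 h at 37C with DMSO-dissolved compounds.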
# [4] = molecular target: Cellular tumor antigen p53 (Homo sapiens) (UniProt P04637); assay: TOX21_p53_BLA_p3_ratio: Tox21 HCT-116 p53 Agonism Beta-lactamase Assay, Ratio, Phase 3 (AID 2283596)
# Cellular tumor antigen p53 (Homo sapiens), sequence (P04637 whole entry, looked up): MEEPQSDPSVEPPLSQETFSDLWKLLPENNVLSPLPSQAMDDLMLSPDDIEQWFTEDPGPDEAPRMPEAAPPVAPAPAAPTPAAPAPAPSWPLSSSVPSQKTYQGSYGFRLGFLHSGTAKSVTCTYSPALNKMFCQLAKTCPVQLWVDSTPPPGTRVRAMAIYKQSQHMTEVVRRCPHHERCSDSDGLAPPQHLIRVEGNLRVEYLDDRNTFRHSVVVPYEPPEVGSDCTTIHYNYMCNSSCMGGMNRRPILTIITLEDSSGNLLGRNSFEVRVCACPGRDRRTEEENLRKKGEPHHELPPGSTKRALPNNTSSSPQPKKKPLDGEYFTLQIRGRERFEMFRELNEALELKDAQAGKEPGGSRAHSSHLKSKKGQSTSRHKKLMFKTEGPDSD
# Method in brief: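 HCT116 p53-bla cells (4000/well) given compound in DMSO (217-fold dilution) after 5 h, incubated 16 h at 37C. CCF4-AM substrate 2 h at room temperature; 460/530 nm emission ratio, gain fitted against DMSO.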
# [5] = molecular target: Cellular tumor antigen p53 (Homo sapiens) (UniProt P04637); assay: TOX21_p53_BLA_p4_ratio: Tox21 HCT-116 p53 Agonism Beta-lactamase Assay, Ratio, Phase 4 (AID 2283601)
# Method in brief: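 HCT116 cells carrying an inducible beta-lactamase reporter were plated at 4000 cells/well, rested 5 h, then exposed to compounds in DMSO (217-fold dilution) for 16 h at 37C. CCF4-AM substrate was loaded 2 h at room temperature; 460/530 nm emission ratio scored gain-of-signal versus DMSO.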
# [6] = molecular target: Cellular tumor antigen p53 (Homo sapiens) (UniProt P04637); assay: TOX21_p53_BLA_p5_ratio: Tox21 HCT-116 p53 Agonism Beta-lactamase Assay, Ratio, Phase 5 (AID 2283599)
# Method in brief: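 HCT-116 cells carrying a p53-inducible beta-lactamase reporter were seeded at 4000 cells/well and dosed after 5 h with compound in DMSO (217-fold dilution). After 16 h at 37C, CCF4-AM substrate was added for 2 h, and the 460/530 nm emission ratio was scored as gain-of-signal versus DMSO.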
# [7] = TOX21_p53_BLA_p5_viability: Viability Assessment in the Tox21 HCT-116 p53 Agonism Beta-lactamase Assay, Phase 5 (AID 2283600)
# Method in brief: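 Seeded cells (4000/well) settle 5 h before compound addition. Plates then incubate 16 h at 37C, receive FRET substrate for 2 h, and finally CellTiter-Glo, with luminescence measured after a 30 min room-temperature incubation.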
# [8] = CCTE_Harrill_HTTr_Viability_MCF7: CCTE's 6-hour Cell Viability Assessment for the High-Throughput Transcriptomics (HTTr) Platform, in MCF-7 cells cultured in DMEM + 10% fetal bovine serum, Harrill Lab (AID 2284010; active = hit-call score of the fitted dose curve at least 0.9, where 1 is the maximum; inactive = score below 0.9)
# Method in brief: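 Membrane integrity was scored by high-content imaging of propidium iodide dye exclusion after a 6 h exposure across an eight-point dilution series. Data were fitted bidirectionally relative to DMSO as negative control and baseline.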
# [9] = CCTE_Harrill_HTTr_Apoptosis_MCF7: CCTE's 6-hour Apoptosis Assessment for the High-Throughput Transcriptomics (HTTr) Platform, in MCF-7 cells cultured in DMEM + 10% fetal bovine serum, Harrill Lab (AID 2284011; active = hit-call score of the fitted dose curve at least 0.9, where 1 is the maximum; inactive = score below 0.9)
# Method in brief: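 Apoptosis in MCF-7 cells grown in DMEM with 10% fetal bovine serum was scored after a six hour exposure by high content imaging of caspase-3/7 activation (CellEvent Caspase 3/7 Green), with DMSO serving as negative control and baseline.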
# [10] = CCTE_Harrill_HTTr_CellCount_MCF7: CCTE's Cell Proliferation Assessment for the High-Throughput Transcriptomics (HTTr) Platform, Harrill Lab (AID 2284012);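 note: cells exposed to compound for six hours; intended direction is loss of nuclei count meaning fewer cells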
# Method in brief: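 MCF-7 cells were exposed for 6 h to an eight-point dilution series; Hoechst-labeled nuclei were counted by high content imaging. Curves were fitted bidirectionally against DMSO as negative control and baseline, with signal loss indicating reduced cell count.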
# [11] = molecular target: PGR (gene 5241) (UniProt P06401); assay: TOX21_PR_BLA_Followup_Antagonist_ratio: Tox21 HEK293 Progesterone Receptor (PR) Antagonism Beta-lactamase Follow-Up Assay, Ratio (AID 2283934)
# PGR (gene 5241), sequence (P06401 whole entry, looked up): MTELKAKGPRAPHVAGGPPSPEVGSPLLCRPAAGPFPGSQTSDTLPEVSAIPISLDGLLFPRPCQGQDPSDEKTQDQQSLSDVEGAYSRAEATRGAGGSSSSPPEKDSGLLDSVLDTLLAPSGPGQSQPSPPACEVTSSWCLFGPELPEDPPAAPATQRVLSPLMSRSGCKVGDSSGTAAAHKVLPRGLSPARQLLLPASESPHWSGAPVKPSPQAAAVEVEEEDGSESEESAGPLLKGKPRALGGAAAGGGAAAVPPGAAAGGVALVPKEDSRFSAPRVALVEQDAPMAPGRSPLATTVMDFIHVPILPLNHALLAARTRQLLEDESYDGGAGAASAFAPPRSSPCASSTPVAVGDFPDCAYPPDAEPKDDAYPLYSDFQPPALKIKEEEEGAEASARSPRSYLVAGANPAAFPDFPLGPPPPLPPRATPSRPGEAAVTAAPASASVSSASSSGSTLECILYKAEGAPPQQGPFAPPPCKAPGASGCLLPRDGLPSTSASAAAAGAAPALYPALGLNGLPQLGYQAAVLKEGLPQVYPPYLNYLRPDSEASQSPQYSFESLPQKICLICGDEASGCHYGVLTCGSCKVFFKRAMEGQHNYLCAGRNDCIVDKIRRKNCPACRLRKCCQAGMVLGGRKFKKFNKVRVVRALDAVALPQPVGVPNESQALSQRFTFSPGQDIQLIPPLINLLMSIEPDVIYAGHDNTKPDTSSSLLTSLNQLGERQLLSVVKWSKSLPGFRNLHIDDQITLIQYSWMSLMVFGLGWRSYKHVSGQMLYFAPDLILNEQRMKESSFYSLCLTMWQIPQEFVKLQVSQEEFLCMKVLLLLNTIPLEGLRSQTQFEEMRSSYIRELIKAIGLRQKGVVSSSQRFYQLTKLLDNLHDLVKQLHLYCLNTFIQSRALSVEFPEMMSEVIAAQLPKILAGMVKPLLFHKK
# Method in brief: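 PR-UAS-bla HEK293T cells in medium with 2% charcoal-stripped FBS were treated with compounds plus 1 nM (final) promegestone (R5020) for 16 hr at 37C. LiveBLAzer B/G FRET substrate was then added for 2 h at room temperature; signal is cleaved/uncleaved substrate ratio versus DMSO.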
# [12] = TOX21_PR_BLA_Followup_Agonist_viability: Viability Assessment in the Tox21 HEK293 Progesterone Receptor (PR) Agonism Beta-lactamase Follow-Up Assay (AID 2283935);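 note: signal loss means lower viability so actives are cytotoxic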
# Method in brief: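 PR-UAS-bla HEK293T cells in 2% charcoal-stripped FBS medium, compound added after 6 hr plating, 16 hr at 37C/5% CO2. After bla FRET read, CellTiter-Glo added; luminescence read after 30 min at room temperature; signal loss marks cytotoxicity.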
# [13] = molecular target: PGR (gene 5241) (UniProt P06401); assay: TOX21_PR_LUC_Followup_Antagonist: Tox21 HEK293 Progesterone Receptor (PR) Antagonism Luciferase Follow-Up Assay (AID 2283938);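 note: curve fitted upward as signal gain over DMSO baseline despite antagonist label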
# Method in brief: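 Luciferase reporter in HEK293-PR-A-luc cells: 16 h compound treatment at 37C, ONE-Glo luminescence detection, DMSO as negative control and baseline.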
# [14] = TOX21_PR_LUC_Followup_Antagonist_viability: Viability Assessment in the Tox21 HEK293 Progesterone Receptor (PR) Antagonism Luciferase Follow-Up Assay (AID 2283940)
# Method in brief: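 HEK293-PR-A-luc cells, precultured 5 days in assay medium with 10% charcoal-stripped FBS, were seeded at 3,000 cells/well, treated with compounds in DMSO for 16 h at 37C, and viability was read as cellular ATP by CellTiter-Glo luminescence.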
# [15] = TOX21_PR_LUC_Followup_Agonist_viability: Viability Assessment in the Tox21 HEK293 Progesterone Receptor (PR) Agonism Luciferase Follow-Up Assay (AID 2283941);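 note: loss of signal means cytotoxicity so actives lower viability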
# Method in brief: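 HEK293-PR-A-luc cells, pre-cultured 5 days in 10% charcoal-stripped FBS, were seeded at 3,000 cells/well, rested 5 h at 37C, then given compound in DMSO for 16 h at 37C. Cellular ATP was read by CellTiter-Glo luminescence; signal loss indicates cytotoxicity.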
smiles,measurement,setting,value
CC(C)=CCCC(C)=CC=NO,outcome,[1],inactive
same,outcome,[2],inactive
same,outcome,[3],inactive
NC(Cc1ccc(Cl)cc1)C(=O)O (stereo not given),outcome,[1],inactive
same,outcome,[2],inactive
same,outcome,[4],inactive
same,outcome,[5],inactive
CN(C)CCOC1=Cc2ccccc2Sc2ccc(Cl)cc21,outcome,[1],inactive
same,outcome,[2],inactive
same,AC50,[3],35.4 µM (active)
CCCCCCCCCCCCCCCCCCOCCO,outcome,[1],inactive
same,outcome,[2],inactive
same,outcome,[3],inactive
same,outcome,[6],inactive
same,outcome,[7],inactive
O=C(O)c1ccccc1Cl,outcome,[1],inactive
same,outcome,[2],inactive
same,outcome,[4],inactive
same,outcome,[6],inactive
same,outcome,[7],inactive
same,outcome,[5],inactive
[O]=[Mo](=[O])=[O],outcome,[1],inactive
same,outcome,[2],inactive
same,outcome,[4],inactive
same,outcome,[7],inactive
OC[C@H]1O[C@H](O[C@H]2O[C@H](CO)[C@@H](O)[C@H](O)[C@H]2O)[C@H](O)[C@@H](O)[C@@H]1O,outcome,[1],inactive
same,outcome,[2],inactive
same,outcome,[4],inactive
same,outcome,[7],inactive
CCOC(=O)[C@@H](N)CS,outcome,[1],inactive
same,outcome,[2],inactive
same,outcome,[4],inactive
same,outcome,[7],inactive
same,outcome,[5],inactive
CCC[C@H](N[C@@H](C)C(=O)N1[C@H](C(=O)O)C[C@@H]2CCCC[C@@H]21)C(=O)OCC,outcome,[1],inactive
same,outcome,[2],inactive
same,outcome,[4],inactive
same,outcome,[7],inactive
same,outcome,[5],inactive
same,outcome,[8],inactive
same,outcome,[9],inactive
same,outcome,[10],inactive
Oc1cc2c(cc1O)[C@H]1c3ccc(O)c(O)c3OC[C@@]1(O)C2,outcome,[1],inactive
same,outcome,[2],inactive
same,outcome,[3],inactive
same,outcome,[6],inactive
CCCCCCc1ccc(-c2ccc(C#N)cc2)cc1,outcome,[1],inactive
same,outcome,[2],inactive
same,outcome,[3],inactive
COCCCOc1cc(C[C@@H](C[C@H](N)[C@@H](O)C[C@H](C(=O)NCC(C)(C)C(N)=O)C(C)C)C(C)C)ccc1OC,outcome,[1],inactive
same,outcome,[2],inactive
same,outcome,[3],inactive
same,outcome,[6],inactive
same,outcome,[7],inactive
NCC1CCC(C(=O)O)CC1 (stereo not given),outcome,[1],inactive
same,outcome,[2],inactive
same,outcome,[4],inactive
same,outcome,[6],inactive
same,outcome,[5],inactive
CCCc1nn(C)c2c(=O)[nH]c(-c3cc(S(=O)(=O)N4CCN(C)CC4)ccc3OCC)nc12,outcome,[1],inactive
same,outcome,[2],inactive
same,outcome,[4],inactive
same,outcome,[7],inactive
COC(=O)[C@H]1[C@H]2C[C@@H]3c4[nH]c5cc(OC)ccc5c4CCN3C[C@H]2C[C@H](OC)[C@@H]1OC,outcome,[1],inactive
same,outcome,[2],inactive
same,outcome,[3],inactive
same,outcome,[6],inactive
CC(N)C(=O)OC(C)(C)Cc1ccc(Cl)cc1 (stereo not given),outcome,[1],inactive
same,outcome,[2],inactive
same,outcome,[4],inactive
same,outcome,[7],inactive
same,outcome,[5],inactive
Nc1c(CC(=O)O)cccc1C(=O)c1ccc(Br)cc1,outcome,[1],inactive
same,outcome,[2],inactive
same,outcome,[4],inactive
same,outcome,[5],inactive
same,outcome,[8],inactive
same,outcome,[9],inactive
COc1ccc2[nH]c(S(=O)Cc3ncc(C)c(OC)c3C)nc2n1 (stereo not given),outcome,[1],inactive
same,outcome,[2],inactive
same,outcome,[4],inactive
same,outcome,[5],inactive
NC(=O)CCCCC1CCSS1 (stereo not given),outcome,[1],inactive
same,outcome,[2],inactive
same,outcome,[3],inactive
same,outcome,[6],inactive
COC(OC)OC,outcome,[1],inactive
same,outcome,[2],inactive
same,outcome,[4],inactive
same,outcome,[5],inactive
CSCCC(N)C(=O)O (stereo not given),outcome,[1],inactive
same,outcome,[2],inactive
same,outcome,[4],inactive
same,outcome,[6],inactive
same,outcome,[5],inactive
Brc1ccccc1-c1ccccc1,outcome,[1],inactive
same,outcome,[2],inactive
same,outcome,[4],inactive
same,outcome,[6],inactive
same,outcome,[7],inactive
same,outcome,[5],inactive
COCC(=O)Nc1c(I)c(C(=O)NCC(O)CO)c(I)c(C(=O)N(C)CC(O)CO)c1I (stereo not given),outcome,[1],inactive
same,outcome,[2],inactive
same,outcome,[4],inactive
same,outcome,[7],inactive
same,outcome,[5],inactive
NS(=O)(=O)c1cc2c(cc1C(F)(F)F)NC(Cc1ccccc1)NS2(=O)=O (stereo not given),outcome,[1],inactive
same,outcome,[2],inactive
same,outcome,[4],inactive
same,outcome,[6],inactive
same,outcome,[7],inactive
same,outcome,[5],inactive
Nc1nccs1,outcome,[1],inactive
same,outcome,[2],inactive
same,outcome,[4],inactive
same,outcome,[6],inactive
same,outcome,[7],inactive
same,outcome,[5],inactive
C[n+]1ccccc1/C=N/O,outcome,[1],inactive
same,outcome,[2],inactive
same,outcome,[4],inactive
same,outcome,[7],inactive
Nc1ccccc1S(=O)(=O)c1ccccc1,outcome,[1],inactive
same,outcome,[2],inactive
same,outcome,[4],inactive
same,outcome,[6],inactive
same,outcome,[7],inactive
same,outcome,[5],inactive
same,outcome,[11],inactive
same,outcome,[12],inactive
same,outcome,[13],inactive
same,outcome,[14],inactive
same,outcome,[15],inactive
CC(O)[C@@H]1NC(=O)[C@H](CCCCN)NC(=O)[C@@H](Cc2c[nH]c3ccccc23)NC(=O)[C@H](Cc2ccccc2)NC(=O)[C@@H](NC(=O)[C@H](N)Cc2ccccc2)CSSC[C@@H](C(=O)N[C@H](CO)[C@@H](C)O)NC1=O (stereo not given in full),outcome,[1],inactive
same,outcome,[2],inactive
same,outcome,[3],inactive
same,outcome,[6],inactive
same,outcome,[7],inactive
Cc1cc(-c2ccc(N=Nc3c(S(=O)(=O)O)cc4cc(S(=O)(=O)O)cc(N)c4c3O)c(C)c2)ccc1N=Nc1c(S(=O)(=O)O)cc2cc(S(=O)(=O)O)cc(N)c2c1O,outcome,[1],inactive
same,AC50,[2],16.3 µM (active)
same,AC50,[3],20.6 µM (active)
O=c1[nH]c2ccccc2n1CCCN1CCN(C(c2ccccc2)c2ccccc2)CC1,outcome,[1],inactive
same,outcome,[2],inactive
same,AC50,[3],31.3 µM (active)
same,outcome,[7],inactive
Cc1ccc(Cl)cc1N,outcome,[1],inactive
same,outcome,[2],inactive
same,outcome,[3],inactive
same,outcome,[6],inactive
same,outcome,[5],inactive
